Compound activity: PubChem, National Center for Advancing Translational Sciences (NCATS)
A selection: hits, their analogues and other compounds. The true share with any hit is near 11%.
AmpC inh no detg = blocks E. coli AmpC beta-lactamase in detergent-free assay. AmpC nitrocefin hydrolysis, absorbance 480 nm, 0.0001% Triton. Potency, µM (titrated, usually from 57.1 µM), for the others: at the highest dose activity change, negative = inhibition, usual class: inhibitors. hit rate 0.52% among 330,000. AID 485341;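 note: plate controls were no compound for no effect and no enzyme for full effect; nearly all actives have a fitted effect of over 20% in size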
Target sequence (P00811 whole entry, looked up): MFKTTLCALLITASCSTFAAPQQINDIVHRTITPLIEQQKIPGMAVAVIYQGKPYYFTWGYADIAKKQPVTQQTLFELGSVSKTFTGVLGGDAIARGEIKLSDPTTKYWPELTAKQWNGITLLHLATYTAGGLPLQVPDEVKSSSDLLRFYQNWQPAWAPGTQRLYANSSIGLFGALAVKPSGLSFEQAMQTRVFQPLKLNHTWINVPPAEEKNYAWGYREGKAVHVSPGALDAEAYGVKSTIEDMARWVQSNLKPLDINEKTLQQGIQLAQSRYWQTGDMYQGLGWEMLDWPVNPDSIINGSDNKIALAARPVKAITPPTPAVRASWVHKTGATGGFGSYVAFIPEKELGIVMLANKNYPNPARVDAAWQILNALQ
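AmpC (5.3 nM in the dispensed reagent) in 20 mM phosphate pH 7.0 with 0.01% (detergent screen) or 0.0001% Triton X-100 was preincubated with compounds for 15 min at room temperature. Nitrocefin was then added from an 800 uM solution, and hydrolysis was followed at 480 nm.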
HCV inh = inhibitors of hepatitis C virus infection | hit rate 3.4% among 340,000 | Potency, µM (series often up to 41.8 µM), inactives show at the highest dose activity change, negative = inhibition, actives largely listed as inhibitors | Huh7.5.1 HCVcc-Cre infection, luciferase reporter, 44 h
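Compounds are dispensed onto cells plated 4 h earlier at 1,000 per well, with HCVcc-Cre virus (about 0.5 moi) added next. Following 44 h of culture, luminescent signal is measured for 15 sec after 15 min with substrate at room temperature.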
AMA1-RON2 inh = disrupts binding of P. falciparum AMA1 to RON2; hit rate 0.2% among 360,000; Potency, µM (titrated, usually from 58.2 µM), for inactives: at the highest dose activity change, negative = inhibition, most hits filed as inhibitors; AlphaScreen AMA1-biotinylated RON2 peptide binding;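 note: 0% = vehicle wells and -100% = peptide control; nearly all actives have a fitted effect of over 45% in size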
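AMA1 (3D7) with his tag at 25 nM final met compounds first, then biotinylated RON2 peptide at 25 nM; detection used donor plus acceptor beads, 10 µg/mL apiece, read by AlphaScreen after 30 min at room temperature.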
AmpC inh detg = AmpC beta-lactamase inhibition with detergent present. AmpC hydrolysis of nitrocefin, absorbance 480 nm, 0.01% Triton. Potency, µM (doses to about 114 µM), without a hit: at the top dose activity change, negative = inhibition, actives largely listed as inhibitors. hit rate 0.041% among 370,000;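 note: 0% = no-compound wells and -100% = no-enzyme wells; nearly all actives have a fitted effect of over 25% in size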
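AmpC (5.3 nM in the dispensed reagent) in 20 mM phosphate pH 7.0 with 0.01% (detergent screen) or 0.0001% Triton X-100 was preincubated with compounds for 15 min at room temperature. Nitrocefin was then added from an 800 uM solution, and hydrolysis was followed at 480 nm.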
Pf growth 48h = inhibits P. falciparum growth in the first generation, 48 h | P. falciparum luciferase growth in erythrocytes, 48 h | Potency, µM (highest dose often 28.7 µM), for inactives: at the top dose activity change, negative = inhibition, usual class: inhibitors | hit rate 5.9% among 310,000
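First compound was added to culture medium, then infected red cells at 0.1% parasitemia and 2% hematocrit (final). After incubation at 37 C under 5% CO2, luciferase detection reagent was dispensed and light output recorded.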
Pf growth 96h = inhibits malaria parasite growth, 96 h | P. falciparum luciferase reporter growth, 96 h | Potency, µM (top dose mostly 28.7 µM), for inactives: top-dose activity change, negative = inhibition, usual class: inhibitors | hit rate 6.9% among 320,000
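Infected RBCs, 2% Hct / 0.05% parasitemia final; luciferase-reporter P. falciparum; cpd 96 h, 37 C, 5% CO2; luciferase detection reagent; luminescence.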
An asterisk follows results filed as active; u = inconclusive; x = not tested or not shown; [ ] = remark or other dose. Calls come from the whole dose curve; as a rule, active = well fitted curve in the direction sought with a large enough effect; inconclusive = small, poorly fitted or top-dose-only effect, or another doubt; inactive = no such curve, though single readings can be large; an effect the other way counts as inactive or inconclusive. Unless noted, % is set by controls: 0 for no effect and ±100 for the full control effect; potency is the fitted concentration of half-maximal effect.

SMILES	AmpC inh no detg	HCV inh	AMA1-RON2 inh	AmpC inh detg	Pf growth 48h	Pf growth 96h
NC(=O)c1c(NC(=O)c2cccs2)sc2c1CCCCCC2	3.3%	10µM*	-10.6%	-8.6%	57.6%	14.0%
COc1ccccc1NC(=O)c1sc2ncn(Cc3cccc4ccccc34)c(=O)c2c1C	-24.9%	-22.5%	9.4%	-12.1%	12.1%	9.28µM*
COCCCn1c(SCC(=O)Nc2ccc(OC)cc2)nc2c(sc3ccccc32)c1=O	x	x	x	-0.2%	x	x
CC1=CC(C)(C)N2C(=O)C3(C(C#N)=C(N)OC4=C3C(=O)CC(C)(C)C4)c3cccc1c32 (stereo unspecified)	-10.7%	x	x	u	x	19.6%
CCOC(=O)c1c(NC(=O)COc2ccccc2F)sc2c1CC(C)(C)NC2(C)C	-25.7%	u	1.7%	-9.5%	11.7µM*	u
CC1=C(C(=O)Nc2cccnc2)C(c2cccc(F)c2)n2nc(SCc3ccccc3F)nc2N1 (stereo unspecified)	x	x	x	-9.0%	x	x
COc1ccc(C(=O)Nc2nc(-c3ccc(Br)cc3)ns2)cc1	x	x	x	0.2%	x	x
COc1ccc(OC)c(C(=O)CCCC(=O)c2cc(OC)ccc2OC)c1	13.8%	u	0.0%	-1.7%	u	u
Cc1ccccc1NC(=O)c1cc(C(=O)c2cc(Cl)ccc2O)cn(-c2ccccc2C)c1=O	-45.9%	12.6µM*	-4.1%	u	0.465µM*	0.738µM*
Nc1nc(COC(=O)c2ccc3c(c2)OCCO3)nc(Nc2ccccc2)n1	-25.6%	11.2µM*	1.3%[11.6 µM]	4.8%	-14.6%	-0.2%
O=C(Nc1nc2c(Cl)cccc2s1)C1CC1	-33.1%	5.6%	-0.9%	-8.6%	29.4%	38.3%
CCC1Nc2ncnc(N3CCOCC3)c2N(Cc2ccc(OC)cc2)C1=O (stereo unspecified)	-0.4%	7.6%	0.8%	x	x	x
COc1ccc(-n2nc(C(=O)NCC(=O)N3CCN(C)CC3)c3ccccc3c2=O)cc1	-11.4%	3.6%	16.6%	u	4.5%	7.6%
COc1ccccc1NC(=O)Cn1c(=O)oc2cc(S(=O)(=O)NCc3ccccc3)ccc21	x	x	x	16.6%	x	x
CCc1ccccc1Nc1sc(C(=O)c2ccccc2)c(N)c1S(=O)(=O)c1ccccc1	x	x	x	-9.7%	x	x
COc1cccc(-c2nnc3sc(-c4ccccc4)nn23)c1	-4.7%	u	-2.2%	u	u	3.29µM*
O=C(Nc1ccc(OC(F)F)c(Cl)c1)Nc1ccc2c(c1)OCO2	-46.0%	17.8µM*	2.0%	u	u	x
CC[C@@]12CCCN3CCc4c(n(c5ccccc45)C(=O)C1)[C@H]32	x	x	x	x	u	6.42µM*
COc1ccc(C(=O)NNC(=O)c2ccc(S(=O)(=O)N3CC(C)OC(C)C3)cc2)cc1 (stereo unspecified)	-17.3%	12.5%	36.8%	1.8%	-5.3%	1.47µM*
CN(CC(O)COc1ccc(S(=O)(=O)N2CCOCC2)cc1)C1CCCCC1 (stereo unspecified)	x	11.3%	-15.2%	-0.2%	5.1%	-4.1%
COC(=O)c1cnc(N2CCN(c3ccc(OC)cc3)CC2)c2ccccc12	x	x	x	0.2%	x	x
O=S(=O)(Nc1ccc(Br)cc1)N1CCOCC1	-8.2%	-4.2%	-2.0%	1.2%	22.7%	9.28µM*
CCCCCC1CC(CC(=O)Nc2nncs2)C(=O)O1 (stereo unspecified)	75.9%	6.9%	-7.4%	-3.6%	-5.3%	7.38µM*
Cc1c(C(C)C)c(=O)n(-c2ccc(S(=O)(=O)N3CCOCC3)cc2)n1C	0.2%	-9.9%	9.1%	2.5%	14.0%	22.7%
NC1=CC(=O)c2cccc3cccc1c23	-28.4%	x	x	u	2.94µM*	0.0%
SMILES	AmpC inh no detg	HCV inh	AMA1-RON2 inh	AmpC inh detg	Pf growth 48h	Pf growth 96h
O=C(c1cccc([N+](=O)[O-])c1)N1CCN(c2ccc(Nc3ccccc3)nn2)CC1	x	x	x	0.3%	x	x
CCOc1ccccc1N(CC(=O)Nc1ccc2c(c1)OCCO2)S(C)(=O)=O	-2.3%	6.4%	-8.9%	u	-8.0%	4.15µM*
CCC(=O)N(CCCN(C)C)c1nc(-c2cc(OC)ccc2OC)cs1	55.7%	5.62µM*	-5.7%	5.6%	-6.1%	u
O=C(c1ccc(S(=O)(=O)NCc2ccco2)cc1)N1CCCC1	-2.1%	-1.3%	3.2%	3.3%	5.2%	-16.3%
O=C1/C(=C\c2ccco2)CCC/C1=C\c1ccco1	-25.7%	u	u	-15.0%	186.9%	u
CCOC(=O)c1c(S(=O)(=O)N2CCCC(C(=O)NCc3ccccc3Cl)C2)c(C)n(C)c1C (stereo unspecified)	x	x	x	-7.2%	x	x
O=C(O)C1CCCN1S(=O)(=O)c1ccc(Br)s1 (stereo not drawn) (tested in a mixture with another compound)	-5.8%	15.5%	-11.3%	0.1%	12.5%	-4.4%
CC(C)Oc1cccc(C2CC(=O)Nc3cc4c(cc32)OCO4)c1 (stereo unspecified)	x	x	x	17.6%	x	x
COc1ccc(NC(=O)CSC2=Nc3ccccc3C3=NC(CCC(=O)NCc4cccs4)C(=O)N23)cc1 (stereo unspecified)	x	x	x	-3.4%	x	x
CCCCSc1nnc2c(n1)OC(c1ccc(Br)s1)Nc1ccccc1-2 (stereo unspecified)	x	x	x	6.6%	x	x
Cc1ccccc1CSc1cn(CC(=O)N2CCCCC2)c2ccccc12	x	x	x	4.7%	x	x
O=[N+]([O-])c1ccc(NCc2ccc(Cl)cc2)c2ccncc12	-19.1%	6.31µM*	5.0%	-2.5%	-44.5%	u
CCOc1ccc(NC(=O)Cn2nnc(C(=O)NCc3ccc(OC)cc3)c2N)cc1	-14.3%	12.3%	-11.2%	u	14.6%	45.6%
Cc1noc(C)c1S(=O)(=O)N1CCC(C(=O)N2CCN(c3ccccc3Cl)CC2)CC1	102.5%	-9.4%	4.4%	-8.3%	u	u
O=c1[nH]c2ccccc2nc1NCc1ccccc1	-10.8%	-2.4%	2.5%	u	22.8%	4.65µM*
COc1ccc(NC(=O)c2ccc(NC3=NC4CS(=O)(=O)CC4S3)cc2)cc1 (stereo unspecified)	-10.4%	12.4%	14.0%	-9.0%	10.0%	10.4µM*
Cc1cc(Cl)ccc1NC(=O)c1cccc(NC(=O)N2CCSc3ncccc32)c1	x	x	x	17.9%	x	x
O=C(CSc1nccn1Cc1ccccc1)NCc1ccccc1Cl	x	x	x	24.7%	x	x
O=C(c1ccc(F)cc1F)N1CCN(S(=O)(=O)c2ccc3c(c2)OCCO3)CC1	-3.6%	u	3.4%[11.6 µM]	-8.7%	u	9.28µM*
